Screening data as filed in PubChem BioAssay.
A selection: hits, their analogues and other compounds. The true share with any hit is near 0.39%.
CCT modulator – High-Throughput Screening for Modulators of Cytosolic Chaperonin Activity; hit rate 0.3% among 360,000; activity change, % (no concentration beside the values), hits read low; purified chaperonin ATPase assay, HTRF ADP detection, 30 min; in the data active means activity change below about -30%
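First, chaperonin was dispensed at 40 nM or 20 nM final depending on batch activity. Next, compounds were pinned at 76 uM and ATP added at 10 uM. After 30 min at 37 °C, ADP detection reagents ran 30 min at ambient temperature.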
Anesthetic bind – qHTS Assay for Identification of Novel General Anesthetics | Ferritin light chain (Equus caballus), P02791 | apoferritin/1-aminoanthracene competitive binding, fluorescence | Potency, µM (highest dose often 77.5 µM), hits mostly inhibitors | hit rate 0.074% among 350,000; further: nearly all actives have a fitted effect of over 20% in size
Target sequence (P02791 2-175 limits assumed): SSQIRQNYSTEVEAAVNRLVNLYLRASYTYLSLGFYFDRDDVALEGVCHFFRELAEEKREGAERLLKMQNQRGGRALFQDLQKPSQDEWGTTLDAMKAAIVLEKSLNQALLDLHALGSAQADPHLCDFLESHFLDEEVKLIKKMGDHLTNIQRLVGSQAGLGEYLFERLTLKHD
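Steps: apoferritin (10 uM) was premixed with half-saturated 1-AMA in PBS, compounds were pin-transferred, plates stood 10 min at room temperature, fluorescence was read at 380/535 nm, and curves were fitted with a Hill equation.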
Mm-Cpn inhibitor – Inhibitors of TCP-1 ring complex (TRiC) of Methanococcus maripaludis (MmCpn): qHTS. purified Mm-Cpn ATPase, ADP Transcreener TR-FRET. Potency, µM (highest dose often 76.9 µM), usual class: inhibitors. hit rate 0.031% among 330,000. AID 504842, 2011; further: nearly all actives have a fitted effect of over 80% in size
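ATPase turnover read by TR-FRET ADP competition (Eu cryptate antibody/ADP-d2, 665/590 nm): 10uM ATP final, 25nM Mm-CPN final, 30 min 37degC after 10-min compound preincubation, pH 7.4 Tris/KCl/MgCl2/DTT buffer.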
ERG-DNA inh – qHTS for Small Molecule Inhibitors of the ERG Ets/DNA interaction; hit rate 0.028% among 370,000; Potency, µM (highest dose often 76.9 µM), usual class: inhibitors; fluorescence polarization, His-ERG Ets domain / labelled DNA; Transcriptional regulator ERG (Homo sapiens), P11308; AID 624246, 2012; active means well fitted inhibition curve with a large enough effect in the polarisation, with a control signal flat; inconclusive means small, poorly fitted or top-dose-only effect, or effect the other way, or a change in a side signal; inactive means no such curve, though single readings can be large or run the other way; the % refers to the polarisation;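 further: polarization taken with two DNA probes labelled with fluorescein and Texas red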
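His-tagged ERG Ets domain (1 uM in the protein solution; 300mM KCl, 50mM Tris-HCl, 1mM EDTA, 1mM DTT, pH 7.5) received compound, then a probe mix of 5 nM fluorescein-DNA and 100nM Texas-615-DNA. Fluorescence polarization was read for both dyes.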
Hits are given with their value; n = inactive; u = inconclusive; x = no result given. Unless noted, the call rests on the fitted dose curve; in most records, active means well fitted curve in the direction sought with a large enough effect; inconclusive means small, poorly fitted or top-dose-only effect, or another doubt; inactive means no such curve, though single readings can be large; an effect the other way counts as inactive or inconclusive.

SMILES	CCT modulator	Anesthetic bind	Mm-Cpn inhibitor	ERG-DNA inh
COc1cc(C(=O)Nc2ccccc2N2CCOCC2)ccc1OCC(=O)N1CCOCC1	n	x	n	n
Cc1nc2c(-c3ccccc3)c(C)nn2c(C)c1CCC(=O)N1CCN(c2ccc(F)cc2)CC1	x	n	x	n
O=C(NCCc1ccc(Cl)cc1)C(=O)c1c[nH]c2ccccc12	n	n	n	n
CN(C)CCCOc1ccc(C(C)(C)c2ccccc2)cc1	n	16µM	n	n
CCC(=O)c1ccc(OCC(=O)OCC(=O)NC2CCCCCCC2)cc1	n	5.6µM	n	n
Cc1cc(N2CCC(C(=O)Nc3ccc(F)cc3F)CC2)n2nc(C)c(-c3ccc(Cl)cc3)c2n1	x	n	x	n
O=C(Oc1ccc(C(=S)N2CCOCC2)cc1)c1cccc(Cl)c1	-63.3	n	n	n
O=C(COC(=O)c1ccc([N+](=O)[O-])cc1)Nc1ccc(Cl)cn1	n	x	n	n
COc1ccc(-c2csc(NC(=O)CS(=O)(=O)c3ccccc3)n2)cc1OC	-30.6	x	x	x
CCC1CCCCN1CCNC(=O)C1CCN(S(=O)(=O)c2cccc3nsnc23)CC1 (configuration not stated)	-73.7	n	n	n
COc1ccc(-n2c3c(cc(C#N)c2=O)C(=O)CCC3)cc1	-34	n	n	n
CCC(C)c1ccc(NC(=S)NCCn2cc(Cl)cn2)cc1 (configuration not stated)	-39	u	n	n
CCOC(=O)N1CCC(NC(=O)c2ccc3c(c2)N(Cc2ccc(Cl)cc2)C(=O)c2ccccc2S3(=O)=O)CC1	x	n	x	n
Cc1ccc2[nH]c(=O)c3cc(C(=O)N(C)c4ccc(Br)cc4)sc3c2c1	x	n	x	n
Cc1ccc(C(=O)OC2OC(=O)C(Cl)=C2N2CCOCC2)cc1 (configuration not stated)	-50	n	n	n
OCCC1CN(Cc2cc(F)ccc2-n2cccn2)CCN1C1CCCC1 (configuration not stated)	-30	n	n	n
COc1ccc(OC)c(CCNC(=O)c2cnn(-c3ccccc3)c2-n2cccc2)c1	x	n	x	n
NS(=O)(=O)c1cccnc1Nc1ccc(Cl)c(Cl)c1	n	8.91µM	n	n
CCC1CCCCN1S(=O)(=O)c1ccc(C(=O)N(CCCN(C)C)c2nc3cc4c(cc3s2)OCO4)cc1 (configuration not stated)	n	56.2µM	n	n
Nc1ccc(C23CC4CC(CC(C4)C2)C3)cc1	n	8.91µM	n	n
CC(C)(c1ccccc1)c1ccc(OCC2CO2)cc1 (configuration not stated)	-30	n	n	n
COC(=O)c1ccc(C(NC(=O)OCc2ccccc2)/C(F)=C/[C@@H](C)C(=O)NCCO)cc1 (some centres not stated)	x	n	x	x
CCc1ccccc1NC(=O)Cn1c(=O)n(Cc2ccc(OC)cc2)c(=O)c2oc3ccccc3c21	x	n	x	n
O=C(O)c1c(Sc2ccccc2)c2cc(Cl)ccc2n1Cc1ccc(Cl)cc1	x	n	x	x
Cc1ccc(-n2nc(C)c3c(C)c(CCC(=O)NCc4ccc(Cl)cc4)c(C)nc32)cc1	x	n	x	n
SMILES	CCT modulator	Anesthetic bind	Mm-Cpn inhibitor	ERG-DNA inh
CC(C)CC(CSc1ccc(Br)cc1)N1CCN(CCc2ccccc2)CCC1=O (configuration not stated)	x	n	x	x
O=[N+]([O-])c1cc(/C=N/N2CCOCC2)cs1	n	n	n	31.6µM
Cc1cc(C)nc(SCNC(=O)c2ccc(F)cc2)n1	-32	n	n	n
C=C(C)CSc1nncn1/N=C/c1ccc(OC)cc1	n	13µM	u	n
CC1CCCCC1NC(=O)COC(=O)c1ccc([N+](=O)[O-])o1 (configuration not stated)	n	x	n	n
CC1=CC(c2ccccc2)n2nc(N)nc2N1 (configuration not stated)	-87	x	x	n
CCN(CC)C(=O)CSc1nc(C)cc(-c2cccs2)c1C#N	-34.0	u	n	x
Cc1oc2cc(O)ccc2c(=O)c1-c1nncn1-c1ccccc1	n	n	n	35.5µM
COc1ccc(S(=O)(=O)N(CCC(=O)O)Cc2ccccc2)cc1	-49.6	n	n	n
CC(=O)N[C@H]1CSSC[C@@H](C(=O)N2CCC[C@H]2C(=O)N2CCC[C@H]2C(=O)N[C@@H](CCCCN)C(=O)N[C@@H](CC(=O)O)C(N)=O)NC(=O)CNC(=O)[C@H](Cc2c[nH]c3ccccc23)NC(=O)[C@H](CCCNC(=N)N)NC(=O)[C@@H](Cc2ccc3ccccc3c2)NC(=O)[C@H](Cc2cnc[nH]2)NC(=O)[C@H](CCC(=O)O)NC1=O	x	n	x	x
CN(C)CCOc1ccc(C(C)(C)c2ccccc2)cc1	n	n	n	n
Cc1ccc(C(=O)Oc2ccccc2N2CCOCC2)cc1	n	n	n	n
OCCN1CCN(C(c2cccs2)c2ccc3cccnc3c2O)CC1 (configuration not stated)	x	31.6µM	n	x
CN1CCN(c2nc3c(c(=O)[nH]c(=O)n3C)n2Cc2ccc([N+](=O)[O-])cc2)CC1	-76	n	n	n
